# From PubChem BioAssay
# The source made the active and inactive calls.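 The calls were made as follows, unless noted: active = inhibition at or above 50% at 10 µM; inactive = inhibition below 50%.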
# How the values were obtained:
# [1] = inhibitors of TNFa-induced NFkB p65 translocation, primary screen, imaging, HUVEC, MLSMR starter and 10KST1 sets (AID 438;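 active = inhibition above 20% together with a positive visual image hit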;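 also: compound added about 3h40 before a 20 min TNFalpha stimulation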;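 as to inhibition: signal is the nuclear over cytoplasmic p65 intensity ratio per well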); details: HUVEC TNFa-induced p65 nuclear translocation; cell count: measured here: nuclei count (cytotoxicity indicator), at 2.08 µM; inhibition: at 2 µM, stronger effect = higher value, 0% TNFa-plus-vehicle, 100% no-TNFa wells
# [2] = inhibitors of mutant huntingtin aggregation, primary screen, imaging, exon1htt(103Q)mCFP cells, high-content imaging (AID 483;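 active = visual image review flags a hit and inhibition of aggregation exceeds 20%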;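 also: compound exposure lasted 3 days before fixation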;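 as to nuclei count: percent of the per-plate median nuclei count of sample wells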); details: exon1htt(103Q)mCFP cell line, aggregate imaging, at 2 µM; inhibition of aggregation: stronger effect = higher value; nuclei count: measured here: cell count, toxicity
# [3] = inhibitors of E-selectin induction by TNFa, primary screen, imaging, HUVEC, immunofluorescence, MLSMR starter and 10KST1 sets (AID 487;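 active = visually confirmed hit in the image check and inhibition above 20%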;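 as to inhibition: signal is fraction of cell area covered by stained E-selectin grains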;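 as to nuclei count: 100% = median nuclei count of all wells on the same plate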); details: HUVEC TNFalpha-induced E-selectin immunofluorescence imaging, at 2 µM; inhibition: stronger effect = higher value; nuclei count: measured here: cell number, toxicity
# [4] = target: Voltage-gated potassium channel subunit beta-2 (Rattus norvegicus) (UniProt P62483); assay: KvBeta enzyme negative modulators, primary screen, biochemical, NADPH fluorescence (AID 622;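 active = fluorescence slope higher than the sample average by over 3 SD, cut at about -0.22 in these data, passing the limit was not always enough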;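 also: slope of raw intensity against log time taken from 70 to 1610 s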); details: recombinant KvBeta, 4-cyanobenzaldehyde reduction, at 10 µM, stronger effect = higher value
# [5] = target: Voltage-gated potassium channel subunit beta-2 (Rattus norvegicus) (UniProt P62483); assay: KvBeta positive modulators, primary screen, biochemical, NADPH fluorescence (AID 623;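 active = NADPH fluorescence slope more negative than the mean of all samples by about 3 SD, 99.7% confidence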;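 also: fluorescence intensity change per second fitted from 20 to 320 s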); details: Recombinant KvBeta, NADPH fluorescence decrease slope, 10 min; at 10 µM; stronger effect = lower value
# [6] = target: Alpha-2C adrenergic receptor (Homo sapiens) (UniProt P18825); assay: modulators of alpha2C/GIRK thallium flux, primary screen, cell-based, HEK293 alpha2C/GIRK1/2 (AID 624;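 active = fluorescence slope after compound addition differing from the mean of all screened samples at 99.7% confidence, in either direction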;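 also: slope of fluorescence ratio to pre-addition baseline per second over 15 to 24 s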); details: thallium flux BTC fluorescence, at 10 µM, actives lie on both sides
# [7] = inhibitors of Sendai virus-induced IRF3 signaling, primary screen, TLR/RLR signaling modifier project, cell-based, Sendai virus stimulus, luciferase, 10K MLSCN set (AID 602276); details: HEK293 RL24 IRF3 luciferase reporter, at 10 µM, stronger effect = higher value;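 also: firefly luciferase from ISG56 promoter only with Renilla not read in this screen; 0% = Sendai virus plus DMSO and 100% = medium plus DMSO without virus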
# [8] = inhibitors of poly I:C-induced TLR3 signaling, primary screen, cell-based, poly I:C stimulus, luciferase, 10K MLSCN set (AID 602277;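 active = inhibition of the reporter signal at or above 50%; inactive = inhibition below 50%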); details: HEK293-TLR3 RL24 IRF3 luciferase reporter, at 10 µM, stronger effect = higher value
# Sequence of Alpha-2C adrenergic receptor (Homo sapiens) (P18825 whole entry, looked up): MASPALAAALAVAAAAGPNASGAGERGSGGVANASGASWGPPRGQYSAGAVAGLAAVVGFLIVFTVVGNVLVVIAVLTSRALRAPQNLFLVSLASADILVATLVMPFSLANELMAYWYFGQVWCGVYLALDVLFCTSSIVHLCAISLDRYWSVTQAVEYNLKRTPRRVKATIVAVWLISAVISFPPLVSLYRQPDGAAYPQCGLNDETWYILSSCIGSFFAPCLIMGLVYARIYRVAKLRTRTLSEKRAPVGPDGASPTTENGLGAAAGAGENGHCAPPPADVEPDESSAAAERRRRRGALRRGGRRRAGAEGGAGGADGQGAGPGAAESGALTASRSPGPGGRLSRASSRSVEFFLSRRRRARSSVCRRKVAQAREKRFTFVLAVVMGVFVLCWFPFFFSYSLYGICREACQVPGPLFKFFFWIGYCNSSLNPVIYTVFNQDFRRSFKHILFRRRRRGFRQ
# Sequence of Voltage-gated potassium channel subunit beta-2 (Rattus norvegicus) (P62483 whole entry, looked up): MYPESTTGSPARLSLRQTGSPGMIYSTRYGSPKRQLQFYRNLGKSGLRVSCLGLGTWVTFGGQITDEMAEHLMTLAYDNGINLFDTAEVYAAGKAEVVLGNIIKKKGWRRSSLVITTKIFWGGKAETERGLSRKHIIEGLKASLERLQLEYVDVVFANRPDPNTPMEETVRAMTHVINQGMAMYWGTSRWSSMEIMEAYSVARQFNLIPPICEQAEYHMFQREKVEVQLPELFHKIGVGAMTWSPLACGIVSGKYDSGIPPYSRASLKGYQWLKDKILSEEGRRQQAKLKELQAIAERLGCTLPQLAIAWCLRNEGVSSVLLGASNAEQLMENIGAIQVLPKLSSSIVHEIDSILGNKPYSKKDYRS
Structure (SMILES),cell count [1],inhibition [1],inhibition of aggregation [2],nuclei count [2],inhibition [3],nuclei count [3],fluorescence slope [4],NADPH fluorescence slope [5],slope [6],inhibition [7],inhibition [8]
CC(=O)Nc1ccc(OC(=O)c2cccs2)cc1,716,10.2% (inactive),-5% (inactive),107%,27.9% (inactive),94.2%,-0.473 (inactive),5.9e-06 (inactive),0.00674 (inactive),8.66% (inactive),20% (inactive)
Cc1c(C(=O)OCCOC(C)C)[nH]c2c1C(=O)CC(c1ccco1)C2 (stereo unspecified),482,18% (inactive),-3.7% (inactive),5.8%,-59.6% (inactive),83.1%,-0.553 (inactive),-3.5e-05 (inactive),0.00564 (inactive),13.8% (inactive),82.1% (active)
CC(C)(C)C(=O)NC1CCN(C(=O)N2CCCC2)CC1,685,-6.3% (inactive),-5.3% (inactive),107%,-36.6% (inactive),118%,-0.311 (inactive),-3.2e-05 (inactive),0.00525 (inactive),12.1% (inactive),20.9% (inactive)
O=C(NCc1ccc2c(c1)OCO2)C1CCC(CNS(=O)(=O)c2ccccc2)CC1 (stereo unspecified),316,8.9% (inactive),-31.1% (inactive),111%,-4.9% (inactive),116%,-0.489 (inactive),1.3e-05 (inactive),0.00655 (inactive),11.6% (inactive),26.6% (inactive)
CC1CCN(C(=O)CCNS(=O)(=O)c2ccccc2)CC1,709,0.4% (inactive),-20.3% (inactive),101%,-149% (inactive),142%,-0.605 (inactive),-2.3e-07 (inactive),0.00564 (inactive),-23.4% (inactive),-31.3% (inactive)
O=C(c1cccc(C(=O)N2CCN(c3ccccc3)CC2)c1)N1CCN(c2ccccc2)CC1,667,-2.6% (inactive),1.8% (inactive),98.6%,-86.1% (inactive),112%,-0.456 (inactive),3e-05 (inactive),0.00517 (inactive),4.89% (inactive),-1.16% (inactive)
Cc1ccc(N2C(=O)c3ccccc3C2O)nc1 (stereo unspecified),627,0.8% (inactive),-27.7% (inactive),117%,-15.9% (inactive),117%,-0.587 (inactive),-2.2e-05 (inactive),0.00652 (inactive),48.3% (inactive),41.4% (inactive)
COc1ccccc1OCC(=O)Nc1cccc(-c2nc3ccccc3o2)c1,468,0% (inactive),1% (inactive),61.8%,-65.1% (inactive),110%,-0.374 (inactive),-1.4e-06 (inactive),0.00387 (inactive),-0.911% (inactive),-2.39% (inactive)
CCCCn1c(NCc2ccccc2O)nc2ccccc21,790,-6.4% (inactive),14.4% (inactive),107%,-63% (inactive),120%,-0.567 (inactive),-5.9e-06 (inactive),0.00728 (inactive),0.354% (inactive),25.3% (inactive)
CN(C)c1ccc(NC(=O)c2ccncc2)c2ccccc12,315,2.7% (inactive),6.2% (inactive),94.4%,-88.6% (inactive),105%,-0.316 (inactive),-5.4e-05 (inactive),0.00482 (inactive),15.4% (inactive),12% (inactive)
O=C(Nc1ccc(Cl)cn1)c1cccnc1,340,-8% (inactive),2.7% (inactive),107%,-1.5% (inactive),102%,-0.473 (inactive),1.1e-05 (inactive),0.00527 (inactive),-14% (inactive),-34.8% (inactive)
Cc1cc(C(=O)NCCN2CCN(c3cccc(Cl)c3)CC2)n(-c2ccccc2)n1,647,5.5% (inactive),-25.2% (inactive),78.7%,-50.5% (inactive),108%,-0.531 (inactive),-2.8e-05 (inactive),0.00538 (inactive),16.7% (inactive),35% (inactive)
FC(F)(F)c1nnc2sc(-c3cccs3)nn12,382,-4% (inactive),-16.2% (inactive),84.9%,-28.5% (inactive),96.5%,-0.567 (inactive),-4.5e-05 (inactive),0.00576 (inactive),10.9% (inactive),11.3% (inactive)
COc1cccc(C2=Nn3c(nnc3-c3ccccc3O)SC2)c1,436,3.4% (inactive),2.3% (inactive),99.4%,25.3% (inactive),86.4%,-0.312 (inactive),2.8e-05 (inactive),0.00345 (inactive),6.36% (inactive),19.2% (inactive)
COc1ccc(-c2ccc(-c3noc(-c4cccs4)n3)c(OC)n2)cc1,391,6.8% (inactive),20.7% (inactive),95.6%,-18.2% (inactive),102%,-0.0459 (active),-6.5e-07 (inactive),0.00541 (inactive),-28.9% (inactive),-86.9% (inactive)
c1ccc2c(c1)Cc1cc(CN3CCOCC3)ccc1-2,343,-8% (inactive),-2.2% (inactive),110%,-77.5% (inactive),128%,-0.415 (inactive),-8.5e-05 (inactive),0.00531 (inactive),-50.9% (inactive),-105% (inactive)
COc1cccc(C(=O)Nc2ncc3c(n2)CC(C)CC3=O)c1 (stereo unspecified),390,2.5% (inactive),3% (inactive),95.8%,-0.5% (inactive),88.1%,-0.592 (inactive),-5.1e-05 (inactive),0.00534 (inactive),-6.66% (inactive),-7.05% (inactive)
Cc1occc1-c1nnc(SCC(=O)N2CCc3ccccc32)o1,679,-1.9% (inactive),2.9% (inactive),73.2%,-7.2% (inactive),106%,-0.478 (inactive),2.9e-05 (inactive),0.00881 (inactive),5.8% (inactive),5.93% (inactive)
Cc1cc(C)nc(NC2=NCC(=O)N2c2ccccc2Br)n1,899,-1.7% (inactive),-2.1% (inactive),92.9%,-29.3% (inactive),115%,-0.4 (inactive),9.8e-06 (inactive),0.00564 (inactive),17.3% (inactive),40.3% (inactive)
CCCC1(CCC)NC(=O)NC1=O,548,-3.3% (inactive),-41.1% (inactive),65.5%,-34.4% (inactive),107%,-0.491 (inactive),-4.7e-05 (inactive),0.00587 (inactive),6.49% (inactive),14.1% (inactive)
O=C(NC1CCCC1)C1CC1c1ccccc1 (stereo unspecified),516,-4.3% (inactive),-5.1% (inactive),99.7%,26.9% (inactive),78.4%,-0.617 (inactive),-1.4e-05 (inactive),0.00431 (inactive),8.1% (inactive),8.52% (inactive)
CCOC(=O)c1ccc(NC(=O)Cn2cc3c(n2)CCC(C)C3)cc1 (stereo unspecified),711,-3.7% (inactive),-28.2% (inactive),91.4%,-6% (inactive),101%,-0.485 (inactive),2.3e-05 (inactive),0.00553 (inactive),12.5% (inactive),23.6% (inactive)
COc1cc(OC)cc(OCC(O)Cn2cnc(-c3ccccc3)c2)c1 (stereo unspecified),586,6% (inactive),-5.4% (inactive),92.1%,11.1% (inactive),94.7%,-0.469 (inactive),-4e-05 (inactive),0.00517 (inactive),17.6% (inactive),31.3% (inactive)
CCOC(=O)Cn1c(CN2CCN(c3cccc(Cl)c3)CC2)nc2c1c(=O)[nH]c(=O)n2C,669,0% (inactive),-3.2% (inactive),111%,6.7% (inactive),120%,-0.583 (inactive),-1.7e-05 (inactive),0.00641 (inactive),16.4% (inactive),32.5% (inactive)
COc1ccc(C2CC(c3ccc(OC)cc3)n3nc(N)nc3N2)cc1 (stereo unspecified),595,6.1% (inactive),-5.1% (inactive),99.7%,28.5% (inactive),102%,-0.595 (inactive),-3.1e-05 (inactive),0.00691 (inactive),6.72% (inactive),20.7% (inactive)
CS(=O)(=O)c1ccc2nc(NC(=O)C3C4C=CC(C4)C3C(=O)O)sc2c1 (stereo unspecified),475,12.5% (inactive),0.5% (inactive),96.1%,-113% (inactive),115%,-0.41 (inactive),1e-05 (inactive),0.00376 (inactive),1.15% (inactive),6.4% (inactive)
